FLuc modulator: qHTS profiling assay for firefly luciferase inhibitor/activator using purifed enzyme and Km concentrations of substrates (counterscreen for miR-21 project). Luciferin 4-monooxygenase (Photinus pyralis), P08659. hit rate 6.9% among 360,000. Potency, µM (doses to about 57.5 µM), for the others: at the highest dose activity change, negative = inhibition, actives largely listed as inhibitors. purified FLuc, Km substrates, luminescence inhibition. AID 588342, 2011;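 further: plate controls were vehicle for no effect and reference inhibitor for full effect; nearly all actives have a fitted effect of over 55% in size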
Target sequence (P08659 whole entry, looked up): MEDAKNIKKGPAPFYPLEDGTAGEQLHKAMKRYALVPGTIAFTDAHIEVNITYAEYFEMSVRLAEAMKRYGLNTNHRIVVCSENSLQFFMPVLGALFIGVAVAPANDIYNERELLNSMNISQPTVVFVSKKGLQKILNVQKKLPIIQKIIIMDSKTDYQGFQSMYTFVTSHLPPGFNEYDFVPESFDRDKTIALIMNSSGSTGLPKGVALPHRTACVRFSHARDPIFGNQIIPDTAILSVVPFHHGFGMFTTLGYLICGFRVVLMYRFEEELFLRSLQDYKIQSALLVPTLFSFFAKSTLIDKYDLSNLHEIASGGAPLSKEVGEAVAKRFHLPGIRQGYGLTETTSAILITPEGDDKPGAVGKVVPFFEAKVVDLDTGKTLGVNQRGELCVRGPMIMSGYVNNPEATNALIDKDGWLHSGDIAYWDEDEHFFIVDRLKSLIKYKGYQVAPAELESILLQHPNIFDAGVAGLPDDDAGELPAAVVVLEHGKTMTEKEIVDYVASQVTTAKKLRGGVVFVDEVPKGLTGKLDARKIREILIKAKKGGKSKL
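Purified P. pyralis luciferase, 10 nM final, with Km-level 10 uM D-luciferin and 10 uM ATP in 50 mM Tris acetate pH 7.5, 10 mM Mg acetate, 0.01% Tween-20, 0.05% BSA; 6-point qHTS titration about 60 µM downward; luminescence read.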
NPC1 promoter act: qHTS Assay for NPC1 Promoter Activators | Huh7 NPC1 promoter luciferase reporter, 24 h | Potency, µM (series often up to 9.22 µM), for the others: top-dose activation, most hits filed as activators | hit rate 2.4% among 320,000 | AID 485313, 2010; further: % of control where 0% means no effect; nearly all actives have a fitted effect of over 60% in size
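Luminescence from an NPC1 promoter-driven luciferase reporter in stably transfected Huh7 cells was measured after 24 h compound treatment at 37 °C, followed by 10 min ambient incubation with luciferase detection reagent.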
ELG1 repair inh: qHTS screen for small molecules that inhibit ELG1-dependent DNA repair in human embryonic kidney (HEK293T) cells expressing luciferase-tagged ELG1; hit rate 2.3% among 330,000; Potency, µM (doses to about 46.1 µM), for the others: at the top dose activity change, negative = inhibition, actives largely listed as inhibitors; AID 504467, 2011; HEK293T ELG1-luciferase reporter, luminescence, 16 h; DNA damage induced by 5-fluorouridine; further: on the % scale 0 is the no-effect control and ±100 the full control effect; nearly all actives have a fitted effect of over 55% in size
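Luminescence from the luciferase reporter, measured 30 min after ONE-Glo reagent at room temperature, was the read-out. Beforehand, 2,000 cells per well were exposed for 16 hr at 37 °C to 5-fluorouridine together with compound or vehicle.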
SMN2 splice up: qHTS Assay for Enhancers of SMN2 Splice Variant Expression. Potency, µM (highest dose often 46.1 µM), without a hit: at the top dose activity change, positive = activation, actives largely listed as activators. hit rate 2.8% among 210,000. AID 1458, 2008. HEK293 SMN2-luciferase splicing reporter, luminescence, 30-36 h; further: % of control where 0% means no effect; nearly all actives have a fitted effect of over 55% in size
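qHTS luciferase splicing reporter: luminescence rises when SMN2 exon 7 is included in transfected HEK293 cells. Compound exposure lasted 30-36 h at 37C, with 4.5 mM final sodium butyrate as control, followed by a ONE-Glo read.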
ELG1 genotoxic: qHTS screen for small molecules that induce genotoxicity in human embryonic kidney (HEK293T) cells expressing luciferase-tagged ELG1; HEK293T ELG1-luciferase reporter, luminescence, 16 h; hit rate 1.3% among 330,000; Potency, µM (titrated, usually from 46 µM), without a hit: at the top dose activity change, positive = activation, usual class: activators; AID 504466, 2011; further: % of control where 0% means no effect; nearly all actives have a fitted effect of over 60% in size
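HEK293T cells expressing luciferase-tagged ELG1 were exposed to compound or DMSO vehicle for 16 hr at 37 °C and 5% CO2. Luciferase activity was then measured with ONE-Glo after 30 min at room temperature.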
Rab9 prom act: qHTS Assay for Rab9 Promoter Activators | hit rate 2.8% among 320,000 | Huh7 Rab9 promoter-luciferase reporter, luminescence, 24 h | AID 485297, 2010 | Potency, µM (highest dose often 9.22 µM), for inactives: at the highest dose activation, negative = inhibition, most hits filed as activators; further: % of control where 0% means no effect; nearly all actives have a fitted effect of over 60% in size
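Stable Rab9-luc Huh7, 1500 cells/well, 2 h settle; cmpd in DMSO, 24 h, 37 °C/5% CO2; luciferase reagent 10 min RT; luminescence.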
* marks the source's active call; other numbers are inactive results; ? = inconclusive; . = no result given; [ ] = another dose, or the depositor's remark. Only some compounds are listed: those with a hit (about 9.3% of all), similar ones and a draw of the others. The call rests on the fitted dose curve; in most records, active means well fitted curve in the direction sought with a large enough effect; inconclusive means small, poorly fitted or top-dose-only effect, or another doubt; inactive means no such curve, though single readings can be large; an effect the other way counts as inactive or inconclusive. Potency means the concentration at half of the fitted maximal effect.

SMILES | FLuc modulator | NPC1 promoter act | ELG1 repair inh | SMN2 splice up | ELG1 genotoxic | Rab9 prom act
Cc1ccc(C(CC(=O)N2CCCC2)c2ccccc2)c(O)c1 (centres undefined) | 1% | -4% | -19% | . | -1% | -7%
O=C(N/N=C/c1cccc(C(F)(F)F)c1)c1ccccc1O | 6.7µM* | 18% | 20% | -9% | 3% | 15%
COc1cc(NC(=O)CN2C(=O)C(c3ccc(C)cc3)=NC23CCCCCC3)cc(OC)c1 | 6% | . | . | 7% | . | .
CCc1nc(-c2cc(S(=O)(=O)N3CCN(c4ccccc4OC)CC3)ccc2OC)no1 | 2% | . | . | . | . | .
COc1ccccc1CCC(=O)NNC(=O)c1ccc(Br)cc1 | 3% | 2% | 0% | . | 2% | 5%
CCCOc1ccc(/C=C2\SC(=S)N(CC3CCCO3)C2=O)cc1 (centres undefined) | 9.5µM* | -3% | -1% | -21% | 7% | 7%
O=C(C1COc2ccccc2O1)N1CCc2ccccc21 (centres undefined) | 21µM* | 3.5µM* | ? | 11% | ? | 3.5µM*
CCc1ccc(NC(=O)Nc2ccsc2C(=O)OC)cc1 | 0.34µM* | 17% | ? | . | 2.1µM* | ?
CC(C)c1ccc(/C=C2\SC(=S)N(CC(=O)NCCCN3CCOCC3)C2=O)cc1 | 1.3µM* | 6% | ? | . | ? | 0%
COc1ccc(CNCC(O)COc2cccc3c2OC(C)(C)C3)cc1 (centres undefined) | 2% | -16% | 9.2µM* | -56% | -15% | -8%
O=C(CSCc1ccccc1)Nc1ccc(S(=O)(=O)Nc2ncccn2)cc1 | -2% | 2% | -6% | . | -9% | -3%
COCCn1c(C)cc(/C=C2\NC(=S)N(C)C2=O)c1C | ? | 14% | 29% | 11µM* | ? | 0%
O=C(O)c1cccc(NC(=O)c2cn(-c3ccccc3)nc2-c2cccc(Br)c2)c1 | ? | 1% | 16% | . | 0% | -5%
O=[N+]([O-])c1ccccc1/C=N\Nc1nccs1 | 0% | -2% | 16% | . | -1% | 1%
Cc1ccc(-c2csc3ncnc(N4CCN(C(=O)c5ccco5)CC4)c23)cc1 | 6% | -3% | 16µM* | . | -7% | 1%
COc1ccc(-c2cc(C(F)(F)F)nc(-n3nc(C(F)(F)F)cc3C)n2)cc1 | 4% | . | . | -27% | . | .
N/C(=N\OC(=O)c1ccc2c(c1)OCO2)c1ccc([N+](=O)[O-])cc1 | ? | ? | ? | 26% | ? | ?
Cc1sc2ncn(CC(=O)N(C)c3ccc(Br)cc3)c(=O)c2c1S(=O)(=O)N1CCC(C)CC1 | -11% | . | . | -2% | . | .
CCOc1cc(NC(=S)NCCCN2CCOCC2)c(OCC)cc1NC(=O)c1ccc(C)cc1 | -9% | -3% | 10% | . | 2% | -1%
CN(C)/N=C/c1ccc(OS(=O)(=O)c2ccccc2)cc1 | 21µM* | 3.5µM* | ? | . | 8.2µM* | 2.8µM*
CCN(CC)C(=O)c1cc(-c2ccc(Cl)cc2)on1 | 13µM* | . | . | 10µM* | . | .
CCCC1CCC(C(=O)n2nc(N)c3cc4ccc(OC)cc4nc32)CC1 (centres undefined) | -1% | 0% | 5.8µM* | -12% | -10% | -2%
COc1cc2cc(CN(CCc3ccccc3C)C(=S)NCCCN(C)C)c(=O)[nH]c2cc1OC | 0% | -3% | -23% | -1% | 0% | -1%
Cc1ccc(Oc2nc(CN3CCOCC3)nc3sc4c(c23)CCC(C)C4)cc1C (centres undefined) | 2% | -7% | 13µM* | -11% | -6% | 1%
COc1cc(C(=O)N2CCN(CCc3ccccn3)CC2)cc(OC)c1OC | -2% | . | . | . | . | .
SMILES | FLuc modulator | NPC1 promoter act | ELG1 repair inh | SMN2 splice up | ELG1 genotoxic | Rab9 prom act
CC(=O)c1ccc(NC(=O)c2ccc3c(=O)n4c(nc3c2)CCCCC4)cc1 | -19% | -6% | ? | . | -8% | 2%
Nn1cc(-c2ccccc2)nc1SCC(=O)Nc1cccc(S(N)(=O)=O)c1 | 1% | 1% | 2% | . | 2% | 11%
CCOCc1c(C(=O)NC2=Nc3ccccc3NC(CC)=C2C(=O)OCC)oc2ccccc12 | -7% | 1% | 8.2µM* | -51% | -14% | -2%
O=C(CCC1COc2ccccc2O1)NCC1COc2ccccc2O1 (centres undefined) | 0% | -3% | 4% | -18% | -1% | -1%
Cc1c(NC(=O)/C(C#N)=C\c2cccs2)c(=O)n(-c2ccccc2)n1C | -5% | -2% | 6% | 15% | 2% | -7%
NNc1nc2c(-c3ccc(F)cc3)nnn2c2ccccc12 | 4.8µM* | 4µM* | ? | 5µM* | ? | 2.8µM*
COc1cc(/C=N/NC(=O)c2ccccc2)ccc1O | ? | -1% | ? | 9% | ? | 27%
Nc1cc(N)cc(C(=O)OCC(=O)Nc2cc(S(=O)(=O)N3CCCCC3)ccc2Cl)c1 | 17µM* | -3% | -22% | -4% | -6% | -2%
CCc1ccc(NC(=O)CSc2nc(=O)n(CCN(C)C)c3c2CCCC3)cc1 | 6% | -5% | 7% | . | 0% | -6%
CS(=O)(=O)N(Cc1ccc(Cl)cc1)c1ccc(C(=O)NCCSc2ccccn2)cc1 | 2% | 1% | ? | -3%[1.84 µM] | -5% | 4%
O=c1cc(O)c2sc3nc4c(c(C(F)(F)F)c3c2[nH]1)CCCCC4 | 17µM* | -2% | 16% | . | 2% | 5%
COc1ccccc1CC(=O)NCC1CCCO1 (centres undefined) | -1% | . | . | 19% | . | .
Cc1c(C(C)C)c(=O)n(-c2ccc(S(=O)(=O)N3CCOCC3)cc2)n1C | 2% | -2% | 3% | . | -2% | 14%
Cn1c(=O)c2c(nc(N/N=C/c3ccc(OC(=O)c4ccco4)cc3)n2Cc2ccc(F)cc2)n(C)c1=O | 3% | -5% | 16µM* | -14% | 8% | -18%
c1ccc(NC2=Nc3cccc4cccc2c34)cc1 | 15µM* | 1% | ? | -44% | 14% | -2%
O=C(Nc1nc2ccccc2[nH]1)c1ccccc1F | 0.19µM* | ? | ? | . | ? | -22%
Cc1c(CCC(=O)O)c(=O)oc2c(C)c(OCc3cc4c(cc3Cl)OCO4)ccc12 | ? | 1% | 1% | . | 1% | -4%
O=C(O)c1cccc(NC(=O)c2ccccc2NC(=O)c2ccco2)c1 | ? | -5% | -11% | . | 1% | -2%
O=C(Nc1ccc(S(=O)(=O)N2CCCC2)cc1)c1ccc(OCC2CCCO2)cc1 (centres undefined) | 2% | -21% | ? | -76% | -9% | -21%
Cc1ccc(S(=O)(=O)N2CCCCC2)cc1NC(=O)c1cncc(Br)c1 | 0% | 2% | 5.8µM* | . | -4% | 1%
NC(=O)c1cc(Cl)ccc1OCC(=O)Nc1ccc2c(c1)OCO2 | 0.85µM* | 1.4µM* | ? | . | ? | 1.3µM*
O=C(Nc1nc2ccsc2c(=O)s1)c1ccc(F)cc1 | 0.54µM* | 0.4µM* | ? | . | ? | 0.28µM*
